# Experimental data taken from PubChem BioAssay (Tox21).
# Active and inactive are the calls of the source. The call rests on the fitted dose curve; in most records, active means well fitted curve in the direction sought with a large enough effect in the repeat runs; inconclusive means weak or mixed curves; inactive means flat fitted curve, though single readings scatter.
# Assay: qHTS assay to test for compound auto fluorescence at 590 nm (red) in HEK293 cells (AID 720679)
# Conditions: red autofluorescence 540/590 nm; series mostly up to 91.3 µM; fluorescence, % of fluorescent control: at the top concentration
# Excerpt: National Center for Advancing Translational Sciences [NCATS]
# NIH Chemical Genomics Center [NCGC]
# U.S. Environmental Protection Agency [EPA]
# National Institutes of Environmental Health Sciences [NIEHS]
# National Toxicology Program [NTP]
# U.S. Food and Drug Administration [FDA]
# Compound auto fluorescence often interferes with screening of the compound library against various biological targets and signaling pathways. Some of these compounds may have fluorophoric properties. Such properties may interfere with the assay outputs resulting in false positives and/or negatives. To decrease such complications and ensure the compound activities are relevant in terms of biological response, the Tox21 10K compound library was screened for auto fluorescence.
# From the fluorophores used as reporter signals in our screening assays, the auto fluorescence equivalencies of compounds against three fluorophores have been evaluated: Triamterene, Fluorescein and Rose Bengal sodium for blue, green and red fluorescence, respectively. The fluorescence intensities were measured using Excitation/Emission wavelengths at 405/460nm, 485/535nm and 540/590nm for blue, green and red labels, respectively. This assay includes the red fluorescence data.
# Tox21 Assay Protocol Summary:
# 2,000 HEK293 cells in 5 uL of culture medium containing 10% dialyzed FBS per well were dispensed into black wall/clear bottom 1536-well plates using a Multidrop Combi Dispenser (Thermo Scientific). The assay plates were incubated for 4-5 hr at 37C to allow cell attachment to the well bottom, followed by the transfer of 23 nL compound or DMSO vehicle by a pintool work station (Kalypsys, San Diego, CA). After the assay plates were incubated overnight at 37C and 5% CO2, fluorescence intensities in the assay plates were measured by an Envision (PerkinElmer, Shelton, CT) plate reader using three labels for measuring blue, green and red fluorescence at […] 460, 535 and 590nm respectively.
# On the % scale 0 is the no-effect control and ±100 the full control effect.
SMILES,"fluorescence, % of fluorescent control",Potency
Cc1cccc(Br)c1,0.181% (inactive),–
O=C(NO)c1ccccc1,-0.627% (inactive),–
CO[C@H]1C=CO[C@@]2(C)Oc3c(C)c(O)c4c(O)c(cc(O)c4c3C2=O)NC(=O)/C(C)=C\C=C/[C@H](C)[C@H](O)[C@@H](C)[C@@H](O)[C@@H](C)[C@H](OC(C)=O)[C@@H]1C,–,inactive
Cc1cn[nH]c1,-0.36% [at 46 µM] (inactive),–
CCN(CC)CCCN(c1ccccc1)C1Cc2ccccc2C1,0.197% [at 46 µM] (inactive),–
CC(C)(C)CC(C)(C)c1ccccc1O,-0.44% (inactive),–
O=C(O)Cc1ccc(OCCNC[C@H](O)c2ccccc2)cc1,0.0846% [at 46 µM] (inactive),–
C/C=C/C=N/NC(=O)c1ccncc1,-0.125% [at 46 µM] (inactive),–
O=C1c2c(O)ccc(O)c2C(=O)c2c(NCCNCCO)ccc(NCCNCCO)c21,-1.36% [at 18.6 µM] (inactive),–
CC(CN(C)C)CN1c2ccccc2CCc2ccccc21 (stereo not given),-0.076% [at 18.6 µM] (inactive),–
CCCCCCCCCCCCCOP(=O)(O)O,-0.0235% (inactive),–
Nc1ncnc2c1ncn2[C@@H]1O[C@H](COP(=O)(O)O)[C@@H](O)[C@H]1O,0.107% [at 46 µM] (inactive),–
NCCCC(O)(P(=O)(O)O)P(=O)(O)O,-0.0167% [at 46 µM] (inactive),–
C(=C/c1ccccc1)/c1ccccc1,-0.0534% [at 95.7 µM] (inactive),–
CCCCCCCC/C=C\CCCCCCCC(=O)OCCOC(=O)CCCCCCC/C=C\CCCCCCCC,-0.281% [at 95.7 µM] (inactive),–
CCCCCCCCCCCCCC[n+]1ccccc1,-0.157% (inactive),–
CC(COC(=O)c1ccccc1)OC(=O)c1ccccc1 (stereo not given),-0.0058% (inactive),–
Clc1ccccc1CN1CCc2sccc2C1,0.289% [at 46 µM] (inactive),–
CCCCCCCCCCOCC(O)CN (stereo not given),0.0226% [at 46 µM] (inactive),–
COC(=O)[C@]1(C)CCC[C@@]2(C)[C@H]1CC=C1C=C(C(C)C)CC[C@@H]12,-0.366% (inactive),–

SMILES,"fluorescence, % of fluorescent control",Potency
O=C1c2c(O)ccc([N+](=O)[O-])c2C(=O)c2c([N+](=O)[O-])ccc(O)c21,0.705% (inactive),–
Cc1nc(Nc2ncc(C(=O)Nc3c(C)cccc3Cl)s2)cc(N2CCN(CCO)CC2)n1,0.877% [at 46 µM] (inactive),–
COc1cccc(CCc2ccccc2OCC(CN(C)C)OC(=O)CCC(=O)O)c1 (stereo not given),-0.0493% [at 46 µM] (inactive),–
[O]=[Zr],-0.262% (inactive),–
O=C1OC(OC(=O)c2cccnc2Nc2cccc(C(F)(F)F)c2)c2ccccc21 (stereo not given),-0.831% [at 46 µM] (inactive),–
Cn1cnc2ncnc(N)c21,-0.0178% [at 46 µM] (inactive),–
CN(C)CCOC(c1ccccc1)c1ccccc1 (tested in a mixture with another compound),0.388% (inactive),–
Clc1ccc(C(Cn2ccnc2)OCc2ccsc2Cl)c(Cl)c1 (stereo not given),0.037% [at 46 µM] (inactive),–
CCCCOc1ccc(C(=O)CCN2CCCCC2)cc1,-0.0275% [at 18.6 µM] (inactive),–
CCCCCCOc1cc(C)c(O)c(C)c1C,-0.0487% [at 95.7 µM] (inactive),–
CCOC(=O)COc1ccc(C)cc1,-0.29% (inactive),–
Oc1ccc(-c2ccc(O)cc2)cc1,-0.461% (inactive),–
CC(=O)Nc1ccc(O)cc1,–,inactive
CN(C)CCCN1c2ccccc2CCc2ccccc21,–,inactive
CCCN(CCc1cccs1)[C@H]1CCc2c(O)cccc2C1,-0.108% [at 46 µM] (inactive),–
CCN1CCN(c2cc(-c3ccc(F)cc3)c3c(n2)CCCCCC3)CC1,-0.342% [at 46 µM] (inactive),–
Cc1c(C(=O)O)cccc1[N+](=O)[O-],-0.213% [at 95.7 µM] (inactive),–
O=C1NCCN1CCN1CCC(c2cn(-c3ccc(F)cc3)c3ccc(Cl)cc23)CC1,–,inactive
C[C@H]1O[C@@H](O[C@H]2[C@@H](O)C[C@H](O[C@H]3[C@@H](O)C[C@H](O[C@H]4CC[C@@]5(C)[C@H](CC[C@@H]6[C@@H]5C[C@@H](O)[C@]5(C)[C@@H](C7=CC(=O)OC7)CC[C@]65O)C4)O[C@@H]3C)O[C@@H]2C)C[C@H](O)[C@@H]1O,–,inactive
CCc1cccc(C)c1,0.0971% [at 95.7 µM] (inactive),–
